# Source: paper PMC8384837, “Expanding the binding specificity for RNA recognition by a PUF domain”
# Positions count from the first letter of the chain named.
# Tests used:
# Experiment in all cases: yeast three-hybrid, YBZ-1, SC-Leu-His + 0.5 mM 3-AT, 4 days
# Settings in all cases: tags: N-Gal4 AD-HA kept; label: inside an RPR1-promoter hybrid RNA with tandem MS2 sites; ssRNA
# [1] = molecular target: PUM1 PUF domain R1-GQK (Homo sapiens, UniProt Q14671 828-1176, S863G;R864Q;Q867K)
# Summary of the method: (§1)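 The interaction score is the log change in variant frequency from input to selection. Scores were computed in log2 with a pseudocount of 1 for absent variants, using Illumina sequencing of PCR-amplified repeat regions. The input came from four days on SC-Leu and the selection from four days on SC-Leu-His + 0.5 mM 3-AT. The cells were strain YBZ-1 (LexA–MS2 coat fusion, HIS3 reporter) co-expressing Pumilio-1 PUF domain libraries and matching RNA elements from a centromeric plasmid.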
# [2] = molecular target: PUM1 PUF domain R1-KYS (Homo sapiens, UniProt Q14671 828-1176, S863K;R864Y;Q867S)
# Summary of the method: as §1
# [3] = molecular target: PUM1 PUF domain R1-RGM (Homo sapiens, UniProt Q14671 828-1176, S863R;R864G;Q867M)
# Summary of the method: as §1
# [4] = molecular target: T1, PUM1 PUF domain R6-CYR (Homo sapiens, UniProt Q14671 828-1176, N1043C;Q1047R)
# T1 sequence: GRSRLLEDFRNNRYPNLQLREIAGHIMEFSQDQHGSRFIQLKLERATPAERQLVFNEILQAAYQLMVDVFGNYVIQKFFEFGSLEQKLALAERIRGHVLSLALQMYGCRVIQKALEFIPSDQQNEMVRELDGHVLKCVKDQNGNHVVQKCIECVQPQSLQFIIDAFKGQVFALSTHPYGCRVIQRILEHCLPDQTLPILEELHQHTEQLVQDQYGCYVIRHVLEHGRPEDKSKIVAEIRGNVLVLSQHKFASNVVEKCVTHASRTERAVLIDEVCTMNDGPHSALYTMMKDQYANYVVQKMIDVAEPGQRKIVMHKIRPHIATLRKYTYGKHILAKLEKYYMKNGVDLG
# Summary of the method: as §1
# [5] = molecular target: PUM1 PUF domain R8-YWR (Homo sapiens, UniProt Q14671 828-1176, N1122Y;Y1123W;Q1126R)
# Summary of the method: as §1
# [6] = molecular target: T2, PUM1 PUF domain R6-RFR (Homo sapiens, UniProt Q14671 828-1176, N1043R;Y1044F;Q1047R)
# T2 sequence: T1 sequence with C216R, Y217F
# Summary of the method: as §1
# [7] = molecular target: PUM1 PUF domain R8-TYR (Homo sapiens, UniProt Q14671 828-1176, N1122T;Q1126R)
# Summary of the method: as §1
# [8] = molecular target: PUM1 PUF domain R8-TFK (Homo sapiens, UniProt Q14671 828-1176, N1122T;Y1123F;Q1126K)
# Summary of the method: as §1
# [9] = molecular target: PUM1 PUF domain R3-RAY (Homo sapiens, UniProt Q14671 828-1176, C935R;R936A;Q939Y)
# Summary of the method: as §1
sequence,measurement,setting,value
GGCUAGAACUAGUGGAUCCCCCGGCGCCCGGCGGCUCGAGCCCGGGUAAGUGUAAAUCGUCUGCAUGCCGCCGGGCGCCAUGCCUGCAGGUCGACUCUAGAAAACAUG,binding signal,[1],3.53 log2 enrichment (interaction score)
same,binding signal,[2],5.18 log2 enrichment (interaction score)
same,binding signal,[3],0.98 log2 enrichment (interaction score)
GGCUAGAACUAGUGGAUCCCCCGGCGCCCGGCGGCUCGAGCCCGGGUAAGUGCAAAUAGUCUGCAUGCCGCCGGGCGCCAUGCCUGCAGGUCGACUCUAGAAAACAUG,binding signal,[4],5.44 log2 enrichment (interaction score)
GGCUAGAACUAGUGGAUCCCCCGGCGCCCGGCGGCUCGAGCCCGGGUAAGUGUAAAUAGUCUGCAUGCCGCCGGGCGCCAUGCCUGCAGGUCGACUCUAGAAAACAUG,binding signal,[4],5.11 log2 enrichment (interaction score)
same,binding signal,[5],4.66 log2 enrichment (interaction score)
same,binding signal,[6],3.75 log2 enrichment (interaction score)
same,binding signal,[7],4.56 log2 enrichment (interaction score)
same,binding signal,[8],2.11 log2 enrichment (interaction score)
GGCUAGAACUAGUGGAUCCCCCGGCGCCCGGCGGCUCGAGCCCGGGUAAGCGUAAAUAGUCUGCAUGCCGCCGGGCGCCAUGCCUGCAGGUCGACUCUAGAAAACAUG,binding signal,[5],4.53 log2 enrichment (interaction score)
same,binding signal,[7],5.46 log2 enrichment (interaction score)
same,binding signal,[8],5.88 log2 enrichment (interaction score)
GGCUAGAACUAGUGGAUCCCCCGGCGCCCGGCGGCUCGAGCCCGGGUAAGUGAAAAUAGUCUGCAUGCCGCCGGGCGCCAUGCCUGCAGGUCGACUCUAGAAAACAUG,binding signal,[6],1.66 log2 enrichment (interaction score)
GGCUAGAACUAGUGGAUCCCCCGGCGCCCGGCGGCUCGAGCCCGGGUAAGUGUAAUUAGUCUGCAUGCCGCCGGGCGCCAUGCCUGCAGGUCGACUCUAGAAAACAUG,binding signal,[9],3.92 log2 enrichment (interaction score)
GGCUAGAACUAGUGGAUCCCCCGGCGCCCGGCGGCUCGAGCCCGGGUAAGUGUAAAUUGUCUGCAUGCCGCCGGGCGCCAUGCCUGCAGGUCGACUCUAGAAAACAUG,binding signal,[3],2.74 log2 enrichment (interaction score)
